Measured values published in ChEMBL document CHEMBL3433997, “St. Jude Leishmania screening dataset” (2016).

What was measured:
Format in all cases: functional
[1] = target: Solute carrier family 2, facilitated glucose transporter member 1 (Homo sapiens) (UniProt P11166); test: ST_JUDE_LEISH: Cytotoxicity at 2uM final concentration against transgenic Leishmania Mexicana promastigotes LmGLUT1 that are glucose transport deficient and complemented with the human glucose transporter GLUT1. Activity is measured by DNA content using SYBR green in vitro
Sequence of Solute carrier family 2, facilitated glucose transporter member 1 (Homo sapiens) (P11166 whole entry): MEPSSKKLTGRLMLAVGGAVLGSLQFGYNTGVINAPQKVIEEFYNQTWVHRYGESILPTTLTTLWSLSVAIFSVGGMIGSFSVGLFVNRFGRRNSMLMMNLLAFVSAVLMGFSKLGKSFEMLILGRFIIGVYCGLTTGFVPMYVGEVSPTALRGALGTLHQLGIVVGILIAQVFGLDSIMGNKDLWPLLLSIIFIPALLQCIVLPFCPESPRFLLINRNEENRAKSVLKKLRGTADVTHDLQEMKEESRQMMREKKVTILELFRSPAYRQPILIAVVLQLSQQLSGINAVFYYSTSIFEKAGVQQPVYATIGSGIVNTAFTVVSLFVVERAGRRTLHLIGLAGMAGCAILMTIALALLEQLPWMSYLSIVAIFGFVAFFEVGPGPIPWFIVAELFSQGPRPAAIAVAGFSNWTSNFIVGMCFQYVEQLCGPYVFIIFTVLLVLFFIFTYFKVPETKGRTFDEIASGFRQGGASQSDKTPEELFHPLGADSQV

[2] = target: Hexose transporter 1 (Plasmodium falciparum) (UniProt O97467); test: ST_JUDE_LEISH: Cytotoxicity at 2uM final concentration against transgenic Leishmania Mexicana promastigotes LmPfHT that are glucose transport deficient and complemented with the Plasmodium falciparum hexose transporter. Activity is measured by DNA content using SYBR green in vitro
[3] = target: Glucose transporter (Leishmania mexicana) (UniProt O61059); test: ST_JUDE_LEISH: Cytotoxicity at 2uM final concentration against transgenic Leishmania Mexicana promastigotes LmGT2 that are glucose transport deficient and complemented with the L. Mexicana glucose transporter 2. Activity is measured by DNA content using SYBR green in vitro

Row | Structure (SMILES) | inhibition [1] [%] | inhibition [2] [%] | inhibition [3] [%]
1 | COc1ccc(CNC(=O)c2cc3c(=O)n4ccccc4nc3n(CCc3ccccc3)c2=N)cc1 | 15.5 | 12 | 9.96
2 | Cc1ccc(NC(=O)c2cc(S(=O)(=O)NC(C)(C)C)ccc2C)nc1 | 0.04 | 0.34 | 2.32
3 | Cc1cccc(NC(=O)c2cnc(N3CCN(c4ccncc4)CC3)c(Cl)c2)c1 | 23.2 | 19.8 | 6.53
4 | CN1CCCN(Cc2ccc(-c3cccc(NC(=O)c4cccc(Cl)c4)c3)cc2)CC1 | 16.5 | 9.2 | 9.24
5 | COc1ccc2nc3cc(Cl)ccc3c(Nc3ccc(O)c(CNC(C)C)c3)c2c1 | 0.29 | 0.43 | 2.23
6 | CC(C)C1=C[C@H]2C[C@]3(C4OCCO4)[C@@H]4CC[C@@H](C)[C@H]4C[C@@]2(COCc2cccc(C#N)c2)[C@]13C(=O)OC(c1ccccc1)c1ccccc1 | 4.12 | 3.24 | 2.75
7 | CCc1ccccc1NC(=O)CN1CCN(c2ncnc3scc(-c4ccc(F)cc4)c23)CC1 | 1.81 | 3.65 | 2.87
8 | CC1=C(C(=O)Nc2ccc(Cl)cc2)C(c2ccncc2)n2nc(C(F)(F)F)nc2N1 (stereo unspecified) | 3.72 | 2.96 | -2.29
9 | COc1cccc(NC(=O)N2CCOC(CCN3CCC4(CCc5ccccc54)CC3)(c3ccc(Cl)c(Cl)c3)C2)c1 (stereo unspecified) | 7.21 | 8 | 1.65
10 | O=S(=O)(c1cc(Cl)c(Cl)cc1Cl)N1CCCCC(c2ccc(C(F)(F)F)cc2)=N1 | -0.66 | 0.43 | 0.91
11 | CC(C)CCNC(=O)C1Cc2c([nH]c3cc(Cl)ccc23)C2(CCN(CCc3ccccc3)CC2)N1 (stereo unspecified) | 1.75 | 2.24 | 0.76
12 | OC(CNc1ccnc(Nc2ccccc2)n1)c1ccc(C(F)(F)F)cc1 (stereo unspecified) | 5.97 | 5.69 | 1.23
13 | COC(=O)C(NC(=O)NC1CCN(c2ccnc(Nc3ccc(F)cc3)n2)C1)c1ccccc1 (stereo unspecified) | -3.11 | -1.97 | -2.66
14 | O=[N+]([O-])c1ccccc1C=NN=c1c2c([nH]c3ccccc13)CCCC2 | 20.8 | 17.5 | 12
15 | Nc1ncc(-c2ccc(F)cc2)c2ccc(-c3cccc(F)c3)cc12 | 5.19 | 5.19 | 2.72
16 | CC(C)(C)c1ccc(NC(=O)c2cccc(CN3CCCN(Cc4cccc(Cl)c4)CC3)c2)cc1 | 5.32 | 4.37 | 2.14
17 | O=S(=O)(NC1CCN(c2ccnc3cc(Cl)ccc23)C1)c1ccc(C(F)(F)F)cc1 (stereo unspecified) | 1.91 | 1.67 | 0.45
